# Laboratory results reported in PubChem BioAssay (EPA / NIEHS).
# Several values for one entry are separate records, joined by “and”; a condition that tells them apart may be missing. Equal entries are not always repeated. Results filed as inconclusive are left out. Activity calls are given as the source filed them. The calls were made as follows: active = hit-call score of the fitted dose curve at least 0.9, where 1 is the maximum; inconclusive = response in the unintended direction; inactive = score below 0.9.
# Biological target: human AKT serine/threonine Kinase 1 (AKT1), AKT1 (gene 207) (UniProt P31749)
# Sequence (P31749 whole entry, looked up): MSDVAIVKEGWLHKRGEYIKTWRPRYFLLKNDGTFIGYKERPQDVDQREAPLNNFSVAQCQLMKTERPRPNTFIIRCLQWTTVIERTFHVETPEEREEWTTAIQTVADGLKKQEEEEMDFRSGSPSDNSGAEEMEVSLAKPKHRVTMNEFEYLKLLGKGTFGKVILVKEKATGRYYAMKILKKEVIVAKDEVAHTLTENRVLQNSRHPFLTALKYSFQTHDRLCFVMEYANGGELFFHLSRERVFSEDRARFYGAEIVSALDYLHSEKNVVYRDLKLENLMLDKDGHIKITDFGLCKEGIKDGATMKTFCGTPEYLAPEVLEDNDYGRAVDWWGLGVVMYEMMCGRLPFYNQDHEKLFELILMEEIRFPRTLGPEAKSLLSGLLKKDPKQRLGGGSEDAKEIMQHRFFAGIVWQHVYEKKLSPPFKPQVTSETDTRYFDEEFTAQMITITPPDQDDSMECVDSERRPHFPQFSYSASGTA
# Test: NVS_ENZ_hAKT1: NovaScreen (NVS) Enzymatic Assay for human AKT serine/threonine Kinase 1 (AKT1) (AID 2283138)
# Method in brief: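 A biochemical assay with recombinant enzyme and specific substrate, read by fluorescence intensity with mobility-shift separation 1 hour after dosing. Actives from 25 uM duplicate screening were titrated up to 50 uM against DMSO baseline.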
row,SMILES,outcome
1,CCCC(CCC)C(=O)O,inactive
2,NNC(=O)c1ccncc1,inactive
3,CCCCCCCC/C=C\CCCCCCCC(=O)OC[C@@H](O)[C@H]1OC[C@H](O)[C@H]1O,inactive

# Biological target: human AKT serine/threonine Kinase 2 (AKT2), AKT2 (gene 208) (UniProt P31751)
# Sequence (P31751 whole entry, looked up): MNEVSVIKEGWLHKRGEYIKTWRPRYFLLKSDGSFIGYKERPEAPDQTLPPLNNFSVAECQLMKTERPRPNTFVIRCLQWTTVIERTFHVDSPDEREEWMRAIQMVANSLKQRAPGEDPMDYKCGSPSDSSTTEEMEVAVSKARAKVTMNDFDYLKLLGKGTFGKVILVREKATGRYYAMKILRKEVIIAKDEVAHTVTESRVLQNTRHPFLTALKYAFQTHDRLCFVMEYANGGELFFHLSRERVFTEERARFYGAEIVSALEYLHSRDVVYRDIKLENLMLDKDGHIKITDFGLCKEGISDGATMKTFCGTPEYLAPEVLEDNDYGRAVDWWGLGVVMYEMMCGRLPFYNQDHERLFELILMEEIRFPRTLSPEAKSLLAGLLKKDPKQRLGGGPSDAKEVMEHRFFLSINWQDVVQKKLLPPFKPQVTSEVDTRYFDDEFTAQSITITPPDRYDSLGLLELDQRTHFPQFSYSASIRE
# Test: NVS_ENZ_hAKT2: NovaScreen (NVS) Enzymatic Assay for human AKT serine/threonine Kinase 2 (AKT2) (AID 2283141)
# Method in brief: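 Cell-free fluorescence/electrophoretic mobility shift readout of recombinant human AKT2 activity, 1 h after chemical dosing. Duplicate primary screen at 25 uM, then singleton concentration-response up to 50 uM; loss of signal versus DMSO baseline.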
SMILES,outcome,AC50
CCCC(CCC)C(=O)O,inactive,–
OCCOCCOCCO,inactive,–
CCCCCCCC/C=C\CCCCCCCC(=O)OC[C@@H](O)[C@H]1OC[C@H](O)[C@H]1O,–,42.1 µM (active)

# Biological target: human Dual Specificity Protein Phosphatase 3 (DUSP3), DUSP3 (gene 1845) (UniProt P51452)
# Sequence (P51452 whole entry, looked up): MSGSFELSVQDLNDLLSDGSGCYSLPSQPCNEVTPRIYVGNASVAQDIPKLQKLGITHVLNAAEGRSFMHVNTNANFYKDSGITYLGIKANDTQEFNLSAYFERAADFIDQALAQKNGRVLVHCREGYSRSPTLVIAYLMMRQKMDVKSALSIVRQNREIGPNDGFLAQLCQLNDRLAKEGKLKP
# Test: NVS_ENZ_hDUSP3: NovaScreen (NVS) Enzymatic Assay for human Dual Specificity Protein Phosphatase 3 (DUSP3) (AID 2283152);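 also: phosphatase activity of recombinant human DUSP3 on a fluorogenic substrate without cells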
# Method in brief: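 Cell-free fluorescence-intensity enzyme activity assay with recombinant protein and substrate; loss of signal fitted relative to DMSO baseline. Primary screen in duplicate at 25 uM, actives then run in concentration series; measured 0 h after dosing.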
SMILES,outcome,AC50
CCCCCCOC(=O)CC(CC(=O)OCCCCCC)(OC(=O)CCC)C(=O)OCCCCCC,inactive,–
CCCCCCCCCC,inactive,–
C=CCc1cc(S(=O)(=O)c2ccc(O)c(CC=C)c2)ccc1O,inactive,–
CCN(CC)C(=S)SSC(=S)N(CC)CC,inactive,–
OCc1c[nH]c2ccccc12,–,19.5 µM (active) and 15.4 µM (active)

# Biological target: human Elastase, ELANE (gene 1991) (UniProt P08246)
# Sequence (P08246 whole entry, looked up): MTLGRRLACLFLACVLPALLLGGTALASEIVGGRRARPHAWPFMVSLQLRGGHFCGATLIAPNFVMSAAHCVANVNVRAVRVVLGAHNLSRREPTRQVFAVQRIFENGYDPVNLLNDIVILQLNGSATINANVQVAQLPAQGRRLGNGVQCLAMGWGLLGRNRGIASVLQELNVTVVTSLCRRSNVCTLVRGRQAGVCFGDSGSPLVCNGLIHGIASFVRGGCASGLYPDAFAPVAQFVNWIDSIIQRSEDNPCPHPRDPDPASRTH
# Test: NVS_ENZ_hElastase: NovaScreen (NVS) Enzymatic Assay for human Elastase (AID 2283153)
# Method in brief: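 Concentration-response to 50 uM max, run singly for chemicals passing a threshold (e.g., 30% inhibition) in a duplicate 25 uM single-point screen. Neutrophil-derived human elastase, absorbance read-out of enzyme activity at 1.5 h; DMSO baseline.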
SMILES,outcome,AC50
CCCCCCOC(=O)CC(CC(=O)OCCCCCC)(OC(=O)CCC)C(=O)OCCCCCC,inactive,–
COc1cc(C(C)C)c2c(c1)S(=O)(=O)N(COc1cc(=O)n3cccc(OCCN4CCCCC4)c3n1)C2=O,–,0.0341 µM (active)
CCn1nc(C)c2c1C(=O)NCC(c1ccc(O)cc1)=N2,inactive,–

# Biological target: human Esterase Plasma (ES), BCHE (gene 590) (UniProt P06276)
# Sequence (P06276 whole entry, looked up): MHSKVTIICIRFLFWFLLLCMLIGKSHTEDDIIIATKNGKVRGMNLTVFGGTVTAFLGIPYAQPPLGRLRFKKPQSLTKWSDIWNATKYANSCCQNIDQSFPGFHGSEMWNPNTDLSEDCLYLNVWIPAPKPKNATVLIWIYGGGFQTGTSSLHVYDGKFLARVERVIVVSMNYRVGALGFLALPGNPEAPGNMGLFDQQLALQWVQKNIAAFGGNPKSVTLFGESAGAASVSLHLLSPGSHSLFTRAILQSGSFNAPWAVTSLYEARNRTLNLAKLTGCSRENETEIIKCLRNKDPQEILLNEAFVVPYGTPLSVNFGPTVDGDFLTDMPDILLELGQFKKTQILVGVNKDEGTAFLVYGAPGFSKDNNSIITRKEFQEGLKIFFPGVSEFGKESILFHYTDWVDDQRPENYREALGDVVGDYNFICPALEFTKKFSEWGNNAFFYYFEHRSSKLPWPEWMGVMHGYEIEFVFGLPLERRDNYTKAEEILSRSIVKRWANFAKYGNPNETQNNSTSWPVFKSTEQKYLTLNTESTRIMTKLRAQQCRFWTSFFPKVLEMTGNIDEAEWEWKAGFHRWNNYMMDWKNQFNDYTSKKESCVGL
# Test: NVS_ENZ_hES: NovaScreen (NVS) Enzymatic Assay for human Esterase Plasma (ES) (AID 2283157)
# Method in brief: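 Human plasma-derived enzyme, cell-free, colorimetric readout at 0.25 h. Primary screen 25 uM in duplicate; hits (e.g. ≥30% inhibition) rerun singleton up to 50 uM. DMSO = negative control/baseline.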
SMILES,outcome,AC50
CCCCCCCCCC,inactive,–
c1ccc(C(O[C@@H]2CCCN(CCc3ccc4c(c3)OCO4)C2)c2ccccc2)cc1,–,7.95 µM (active)
CCN(CC)C(=S)SSC(=S)N(CC)CC,inactive,–
CCn1nc(C)c2c1C(=O)NCC(c1ccc(O)cc1)=N2,inactive,–
OCc1c[nH]c2ccccc12,–,15.3 µM (active) and 19.1 µM (active)
